This is an account of results in PubChem BioAssay.

Assay [1] is described as follows: HepG2 liver cancer cell viability effects, profiling panel, resazurin fluorescence, 24 h, PK04 Diversity Set (AID 1172). Note: test concentration not given here. The following applies: higher = more signal.
Assay [2] is described as follows: basal S. cerevisiae growth modulation, no modifier, primary screen, OD600, strain BY4716, 24 h, basal condition (AID 1173). The following applies: OD600, 24 h, higher = more signal, called active from +8 up or from −8 down.
Assay [3] can be described thus: MM1S myeloma cell viability, profiling panel, resazurin fluorescence, basal, 24 h, PK04 Diversity Set (AID 1174).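 Note: MM1S multiple myeloma cell line; test concentration not given here.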 The following applies: higher = more signal, called active from +8 up or from −8 down.
The target of assay [4] is Dihydroorotate dehydrogenase (quinone), mitochondrial (Plasmodium falciparum (isolate 3D7)) (UniProt Q08210). Put plainly: PfDHODH enzyme inhibitors, primary screen, biochemical, C-terminal His tag, absorbance 600 nm (AID 1175).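 Note: recombinant parasite enzyme with a five histidine tag at its C terminus; test concentration not given here.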 The settings on record: DCIP absorbance 600 nm, higher = more signal, called active from +8 up or from −8 down.
Assay [5] in a line: P. aeruginosa biofilm formation inhibitors, primary screen, strain PAO1, LB-PBS medium, absorbance 600 nm (AID 1176). Note: test concentration not given here. The following applies: P. aeruginosa PAO1 growth/biofilm, A600, 12 h; higher = more signal.
The nature of assay [6]: S. cerevisiae RM11-1a growth modifiers, primary screen, strain RM11-1a, OD600, basal, 24 h (AID 1177).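 Note: cultures grown under basal conditions with no added stressor; test concentration not given here.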 The following applies: OD600, 24 h, higher = more signal, called active from +8 up or from −8 down.
Assay [7] is described as follows: E. coli acrAB mutant growth effects, primary screen, E. coli filamentation inducers, strain DRC39, OD650, 24 h (AID 1178).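 Note: growth measured as culture turbidity by optical density at 650 nm; test concentration not given here.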 The settings on record: higher = more signal, called active from +8 up or from −8 down.
The nature of assay [8]: E. coli acrAB mutant growth effects, primary screen, E. coli filamentation inducers, strain DRC39, OD650, 48 h (AID 1179).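 Note: screen aims at cell division blockers that make cells filament.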 The settings on record: E. coli DRC39 delta-acrAB growth, higher = more signal, called active from +8 up or from −8 down.
Assay [9] in a line: RPMI8226 myeloma cell viability, profiling panel, resazurin fluorescence, basal, 24 h, PK04 Diversity Set (AID 1180).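 Note: RPMI8826 multiple myeloma cell line at 5000 cells per well; test concentration not given here.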 The following applies: higher = more signal. In general terms: Alamar Blue is a resazurin reagent that responds to reducing activity.
Assay [10] deals with E3 ubiquitin-protein ligase XIAP (Homo sapiens) (UniProt P98170). Put plainly: XIAP binders, primary screen, biophysical, small-molecule microarray, fluorescence 635 nm (AID 1181).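 Note: score merges 667 nm emission and signal to noise over triplicate slides.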 The following applies: small-molecule microarray binding, higher = more signal.

The source made the active and inactive calls. Unless noted, the rule behind the calls is not given here.

Sequence of E3 ubiquitin-protein ligase XIAP (Homo sapiens) (P98170 whole entry, looked up): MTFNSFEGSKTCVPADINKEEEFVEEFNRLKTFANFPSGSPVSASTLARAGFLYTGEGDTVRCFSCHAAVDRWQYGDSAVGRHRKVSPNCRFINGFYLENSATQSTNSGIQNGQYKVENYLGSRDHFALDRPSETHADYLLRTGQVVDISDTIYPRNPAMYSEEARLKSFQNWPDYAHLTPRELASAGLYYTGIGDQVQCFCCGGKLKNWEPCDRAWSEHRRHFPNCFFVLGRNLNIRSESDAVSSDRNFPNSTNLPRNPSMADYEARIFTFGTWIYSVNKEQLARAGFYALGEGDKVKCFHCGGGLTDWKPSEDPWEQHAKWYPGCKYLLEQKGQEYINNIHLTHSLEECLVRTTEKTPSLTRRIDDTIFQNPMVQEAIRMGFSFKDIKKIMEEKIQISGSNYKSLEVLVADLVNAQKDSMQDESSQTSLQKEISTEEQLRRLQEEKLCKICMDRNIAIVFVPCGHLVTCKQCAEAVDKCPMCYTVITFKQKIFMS
Sequence of Dihydroorotate dehydrogenase (quinone), mitochondrial (Plasmodium falciparum (isolate 3D7)) (Q08210 whole entry, looked up): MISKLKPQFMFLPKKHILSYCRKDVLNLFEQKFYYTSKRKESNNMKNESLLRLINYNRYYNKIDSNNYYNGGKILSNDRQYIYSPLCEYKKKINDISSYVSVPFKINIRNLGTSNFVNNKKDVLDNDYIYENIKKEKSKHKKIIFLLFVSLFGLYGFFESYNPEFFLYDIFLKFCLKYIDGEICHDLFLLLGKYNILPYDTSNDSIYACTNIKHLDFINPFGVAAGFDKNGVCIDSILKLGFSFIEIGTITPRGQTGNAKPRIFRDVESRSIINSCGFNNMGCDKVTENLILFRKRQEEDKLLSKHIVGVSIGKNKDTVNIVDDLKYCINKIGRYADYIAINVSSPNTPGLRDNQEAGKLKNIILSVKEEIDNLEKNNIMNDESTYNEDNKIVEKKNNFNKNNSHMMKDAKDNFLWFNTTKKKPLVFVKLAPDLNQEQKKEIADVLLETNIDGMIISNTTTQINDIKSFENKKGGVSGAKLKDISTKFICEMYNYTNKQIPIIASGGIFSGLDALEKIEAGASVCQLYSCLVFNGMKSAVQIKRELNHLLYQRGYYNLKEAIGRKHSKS

Turning to `COc1ccc([Si](C)(C)[C@@H]2[C@@H](CC(=O)N3CCC[C@H]3CO)O[C@]3(C(=O)N(C)c4c(Br)cc(C)cc43)[C@H]2C)cc1`, the z-score in assay [1] was 0.27; in [2], -1.62 (inactive); in [3], 0.62 (inactive); in [5], 0.331 (inactive); in assay [6], -1 (inactive); in assay [7] it was 0.233 (inactive). For the same compound, the z-score was 0.0205 (inactive) in [8] and -0.128 in assay [9]. Moreover, the composite z-score in assay [4] was -1.88 (inactive); in assay [10], 0.287.

For `COc1ccc(C(=O)Nc2cccc(CN3C(=O)[C@@]4(O[C@@H](CCn5cc(CCO)nn5)[C@H]([Si](C)(C)c5ccc(OC)cc5)[C@H]4C)c4ccccc43)c2)cc1`, the z-score is -5.75 in assay [1]; -6.12 (inactive) in assay [2]; -9.07 (active) in assay [3]; 0.769 (inactive) in assay [5]; 3.1 (inactive) in assay [6]; 1.7 (inactive) in assay [7]. The z-score in assay [8] is 0.633 (inactive); in assay [9], -6.23. The composite z-score in [4] is 1.42 (inactive); in assay [10], 0.126.

For `CCOC(=O)C1=CCC(C(C)(C)C)N(S(=O)(=O)c2ccc(C)cc2)C1` (stereo not given), the z-score is -0.462 in [1]; 0.586 (inactive) in [2]; -0.0359 (inactive) in assay [3]; -0.321 (inactive) in assay [5]; 1.29 (inactive) in [6]; -0.021 (inactive) in assay [7]. Further, the z-score in assay [8] was -0.52 (inactive); in assay [9] it was -0.719. The results for the composite z-score in [4] and in assay [10] were 0.406 (inactive) and -0.0476, respectively.

Take `O=C1O[C@H](c2ccccc2)[C@H](c2ccccc2)N2[C@H]1[C@@H](C(=O)Nc1nc3ccccc3s1)[C@]1(C(=O)Nc3ccccc31)[C@H]2c1ccc(O)cc1`: the z-score in assay [1] is -0.166; in assay [2] it was -0.373 (inactive); in [3], -2.72 (inactive); in assay [5], 1.18 (inactive); in assay [6] it was -0.393 (inactive); in assay [7], -0.797 (inactive). Moreover, the figures for the z-score in assay [8] and in [9] were -1.24 (inactive) and -2.81, respectively. Also, the composite z-score in assay [4] was 0.192 (inactive); in assay [10], -0.127.

`COc1ccc(C(O)C2C=CC3C(=O)N(c4ccccc4)C(=O)C3N2Nc2ccc([N+](=O)[O-])cc2)cc1OCc1ccccc1` (stereo not given): the z-score in [1] was -0.46; in assay [2], 0.948 (inactive); in [3] it was -0.644 (inactive); in [5], 2.14 (inactive); in [6], -0.384 (inactive); in assay [7], -0.908 (inactive). In addition, the z-score was -0.337 (inactive) in assay [8] and -0.839 in assay [9]. The composite z-score in [4] is 0.323 (inactive); in [10], -0.0655.

Regarding `CN(C)CCCCNC(=O)[C@H]1C[C@H]2C(=O)N[C@@H](Cc3ccccc3)C(=O)N2[C@H]1c1ccc(O)cc1`, the z-score in assay [1] is -0.0562; in assay [2], -0.5 (inactive); in assay [3] it was -0.0866 (inactive); in assay [5], 2.86 (inactive); in [6], 0.466 (inactive); in [7], -0.539 (inactive). Besides, the z-score in [8] was -0.855 (inactive); in [9], -0.0845. For the same compound, the composite z-score in [4] was -16.7 (active); in assay [10] it was 0.0256.

In the case of `CCOC(=O)C[C@H]1[C@H](OC(=O)c2ccc(-c3ccccc3)cc2)[C@@H](NC(=O)c2ccc(-c3ccccc3)cc2)c2cc(OCCCO)ccc2N1C(=O)Cc1ccc(OC)cc1`, the z-score is -0.0995 in [1]; 0.353 (inactive) in [2]; -0.26 (inactive) in assay [3]; 0.432 (inactive) in assay [5]; 0.0873 (inactive) in assay [6]; 0.39 (inactive) in assay [7]. The z-score is 0.372 (inactive) in [8] and -0.361 in assay [9]. The composite z-score is -0.432 (inactive) in [4] and -0.123 in assay [10].

On to `COCC(=C=CC[C@@H](O)c1ccc(CO)o1)CCO`, for which the z-score in assay [1] was 0.59; in assay [2], -3.07 (inactive); in assay [3], 0.698 (inactive); in [5], 0.862 (inactive); in assay [6], -3.85 (inactive); in [7] it was 1.13 (inactive). Moreover, the values for the z-score in assay [8] and in assay [9] were 1.1 (inactive) and 0.529, respectively. Also, the composite z-score is -9.96 (active) in [4] and 0.116 in assay [10].

On to `COc1ccc(CCNC(=O)[C@@H]2c3ccccc3C(=O)N(Cc3ccc(OC(F)(F)F)cc3)[C@H]2c2ccc(CO)cc2)cc1`, for which the z-score in [1] was 0.697; in assay [2], -0.484 (inactive); in [3], -0.0601 (inactive); in [5], 1.52 (inactive); in assay [6], -0.419 (inactive); in assay [7], -0.344 (inactive). In addition, the figures for the z-score in [8] and in assay [9] were -1.06 (inactive) and 0.53, respectively. Also, the composite z-score is 0.274 (inactive) in assay [4] and -0.228 in assay [10].

For the compound `O=C1O[C@@H](c2ccccc2)[C@@H](c2ccccc2)N2[C@@H](c3ccccc3OCCO)[C@]3(C(=O)Nc4ccc(C#CC5(O)CCCCCC5)cc43)[C@@H](C(=O)Nc3nc4ccccc4s3)[C@H]12`, the z-score in assay [1] was -0.592; in [2], 0.193 (inactive); in [3], -3.35 (inactive); in assay [5], 2.5 (inactive); in [6], 1.86 (inactive); in assay [7], -0.994 (inactive). Besides, the z-score in assay [8] was -1.19 (inactive); in [9], -4.98. The composite z-score was 0.18 (inactive) in assay [4] and 0.0077 in assay [10].

Turning to `CC(C)C(=C=CC[C@@H](O)c1ccccc1OCCO)C[C@@H](O)c1ccccn1`, the z-score in assay [1] is -0.347; in assay [2] it was -1.09 (inactive); in assay [3] it was 0.0716 (inactive); in [5] it was 0.142 (inactive); in assay [6], -0.435 (inactive); in assay [7] it was -0.749 (inactive). In addition, the z-score in [8] was -0.628 (inactive); in assay [9] it was 0.221. For the same compound, the values for the composite z-score in assay [4] and in assay [10] were -9.29 (active) and 0.0709, respectively.

On to `Cc1ccc(S[C@]2(C(=O)NCC(C)C)CC(=O)N(Cc3ccccc3)[C@@H]2c2ccc(CO)cc2I)cc1`, for which the z-score is -0.629 in assay [1]; -1.51 (inactive) in assay [2]; -1.73 (inactive) in [3]; 0.282 (inactive) in assay [5]; 0.341 (inactive) in assay [6]; -0.0655 (inactive) in assay [7]. Besides, the z-score in assay [8] was -0.553 (inactive); in assay [9] it was -1.89. In addition, the values for the composite z-score in assay [4] and in [10] were 0.47 (inactive) and 0.0583, respectively.

Consider `CC(C)NC(=O)[C@@]1(Cc2ccccc2I)c2ccccc2C(=O)N(Cc2ccccc2)[C@H]1c1ccc(CO)cc1`, for which the z-score in assay [1] was 0.255; in [2], -0.659 (inactive); in [3], -0.329 (inactive); in assay [5], 0.972 (inactive); in assay [6], -0.0378 (inactive); in assay [7], -0.24 (inactive). In addition, the z-score was -0.324 (inactive) in [8] and -0.211 in assay [9]. The composite z-score is 0.799 (inactive) in assay [4] and -0.0023 in [10].
